Hit rate of the full screen: of about 190,000 compounds, about 810 (0.43%) were called active. The list comes from a sample in which actives are over-represented; it also holds similar structures and randomly drawn compounds. Values without a mark were called inactive. Rule as the data show it: active = inhibition above about 50%; inactive = the rest.

Chain of Mannose-6-phosphate isomerase (Homo sapiens) (P34949 whole entry, looked up): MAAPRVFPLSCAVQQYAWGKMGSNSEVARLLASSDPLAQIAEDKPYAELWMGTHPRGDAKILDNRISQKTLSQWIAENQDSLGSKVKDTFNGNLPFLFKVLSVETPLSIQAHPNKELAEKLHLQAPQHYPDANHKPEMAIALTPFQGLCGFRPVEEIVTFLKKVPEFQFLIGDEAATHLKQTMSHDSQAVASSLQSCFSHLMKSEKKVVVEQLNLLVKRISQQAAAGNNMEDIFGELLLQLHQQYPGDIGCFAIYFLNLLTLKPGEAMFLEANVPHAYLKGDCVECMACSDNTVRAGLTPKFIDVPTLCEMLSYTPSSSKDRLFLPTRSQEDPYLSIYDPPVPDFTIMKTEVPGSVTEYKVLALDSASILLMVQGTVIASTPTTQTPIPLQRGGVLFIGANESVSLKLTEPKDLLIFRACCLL

This assay concerns the target Mannose-6-phosphate isomerase (Homo sapiens) (UniProt P34949). Description: MPI enzyme activity inhibition – biochemical, fluorescence intensity, coupled assay, primary screen (AID 1209).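 Also: plate controls were DMSO vehicle for no effect and wells lacking substrate for full effect.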 Particulars: purified PMI enzyme, at 20 µM, active compounds read high.
As for `CCc1ccc2nc(NC(=O)Cn3cnc4ccccc4c3=O)sc2c1`, the inhibition is -4%.
The value for `O=c1[nH]n(-c2ccccc2)c(=O)c2ccccc12` was 6.7%; that for `O=C(CSCc1ccc(Br)cc1)N=Nc1c(O)[nH]c2ccccc12` was 4.5%; that for `COc1ccc(OC)c(N=C2C(=O)Nc3ccccc32)c1` was 16.4%.
`Oc1c(C(c2cccs2)N2CCN(c3ccccc3)CC2)ccc2cccnc12` (stereo not given): the inhibition was 58.8% (active).
As for `COc1ccc(NS(=O)(=O)c2ccc(N3CCCC3)c(NC(=S)Nc3ccc(SC(F)F)cc3)c2)cc1`, the figure is 59% (active).
As for `CN(C)Cc1c(O)ccc2c3c(c(=O)oc12)CCCCC3`, the figure is -0.4%; as for `CCOC(=O)NC1(NC(C)C)Oc2ccccc2O1`, 12.2%.
`Cc1ccc(C2CC(=O)N3CN(Cc4ccco4)CSC3=C2C#N)cc1` (stereo not given): the inhibition was 29.7%.
The value for `Oc1c(CN2CCc3ccccc3C2)cc(Cl)c2cccnc12` was 40%.
For the molecule `COc1ccc(-c2csc(Nc3ccc(S(=O)(=O)Nc4cc(C)on4)cc3)n2)cc1C`, the inhibition was 18.4%.
The value for `CC(C)c1ccc(S(=O)(=O)/N=C2/C=C(Sc3ncn[nH]3)C(=O)c3ccccc32)cc1` was 95.1% (active).
The value for `CC(C)Sc1nc2ncnc(N)c2[nH]1` was -8.9%; that for `COc1ccc(/C(N)=N/OC(=O)CSc2ccc(C)cc2)cc1OC` was 14.6%.
Turning to `Cc1cc(C)c(NC(=O)COC(=O)c2cccc3c2C(=O)c2ccccc2C3=O)c(C)c1`, the inhibition is 5.1%.
The value for `COc1ccc(CC(=O)OCC(=O)NC(=O)NC(C)C)cc1` was 9%; that for `O=C(c1ccccc1)C(C(=O)N1CCc2ccccc2C1)n1ccccc1=O` (stereo not given) was 8.6%; that for `COc1cccc(-c2nnc(NC(=O)Cc3cccs3)s2)c1` was -3%.
The value for `CC1CCN(C(=O)CSc2nnc(CSc3ncccn3)n2C)CC1` was -8.9%; that for `CCOC(=O)c1sc(N)c(C(=O)Nc2ccccc2OC)c1C` was 60.2% (active).
As for `CCN(CC)CCN(C(=O)c1ccc([N+](=O)[O-])cc1)c1nc2ccc(OC)cc2s1`, the figure is 1.1%; as for `COc1ccc(/C=N/Nc2cc(C)nc(N)n2)cc1`, 12.1%; as for `O=C(/C=C/c1ccccc1)NCCN1CCOCC1`, 2.1%.
For `CC(C)C(=O)Nc1ccccc1C(=O)OCC(=O)c1ccc2c(c1)OCCO2`, the inhibition was 12.7%.
The value for `COc1ccc(OC)c(NC(=O)c2cc3c(=O)n4ccccc4nc3n2C)c1` was -10.9%.
The value for `OCCN(CCO)c1ccc(C(c2ccccc2Cl)c2ccc(N(CCO)CCO)cc2Cl)c(Cl)c1` was 22.1%.
As for `Cc1sc(/N=C/c2ccccc2O)c(C#N)c1C`, the figure is 0.9%.
Consider `FC(F)Oc1cccc(NC(=S)N2CCN(c3ccccn3)CC2)c1`, for which the inhibition was 65.6% (active).
Regarding `Cc1ccc(N2C(=O)NC(C(F)(F)F)(C(F)(F)F)C3=C2CC(C)(C)CC3=O)cc1`, the inhibition was 2.1%.
As for `O=C1c2ccccc2C(=O)N1CN(C(=O)c1ccccc1[N+](=O)[O-])c1ccc(F)cc1`, the figure is 13.9%; as for `O=C(Nc1ccccc1)c1sccc1Oc1ccc([N+](=O)[O-])cc1F`, -6%; as for `C/C(=N\NC(=O)c1nn(C)c(C)c1Br)c1ccc(NC(=O)c2ccccc2F)cc1`, -0.9%.
As for `O=C(/C=C/c1ccc(Br)cc1)c1ccc(NC2=NCCCS2)cc1`, the figure is 1.6%; as for `COc1ccc(NC(=S)Nn2cnnc2)cc1OC`, 61.2% (active); as for `O=C(NCc1cccnc1)NC1(C(F)(F)F)Oc2ccc(Cl)cc2O1` (stereo not given), 22.4%.
As for `CCCCCn1c(SCC(=O)OC)nc2c1c(=O)[nH]c(=O)n2C`, the figure is 0.2%; as for `NC(=O)c1c(NC(=O)CCCn2cnc([N+](=O)[O-])n2)sc2c1CCCC2`, 55.6% (active).
With `C/C(=N\NC(=O)c1nn(C)c(C)c1Br)c1cccc(NC(=O)c2ccoc2C)c1`, the inhibition is -8.4%.
The value for `CC(=O)N(C)c1nnc(-c2ccccn2)s1` was -0.7%; that for `Cc1ccc(OCCn2c(=S)[nH]c3c(N)ncnc32)cc1` was 8.7%; that for `COc1cc(/C=N/N=C(/C(=O)c2ccccc2)c2ccccc2)cc(OC)c1O` was 22%.
As for `CC(C)CCNC(=O)Cc1ccc(Nc2nc(=S)[nH]c3ccccc23)cc1`, the figure is 51.6% (active); as for `COCCCNC(=S)N1CCN(c2ccc([N+](=O)[O-])cc2)CC1`, 5%.
The value for `CCOC(=O)/C(C(=O)Nc1ccccc1Cl)=C1/NC(C)(C)Cc2ccccc21` was 18.6%; that for `CC(=O)N1C(C)(C)CC(=NOS(=O)(=O)c2ccccc2)CC1(C)C` was -17.4%.
On to `N#CCN1CCCC(C(N)=O)C1` (stereo not given), for which the inhibition was -5.3%.
For `COC(=O)Nc1ccc(S(=O)(=O)Nc2cnc3ccccc3n2)cc1`, the inhibition was -10.9%.
As for `S=c1[nH]c2ccc(Cl)cc2[nH]1`, the figure is 50.2% (active); as for `O=C(/C=C/c1ccc(S(=O)(=O)N2CCOCC2)cc1)NC(=S)NCCCn1ccnc1`, -0.5%.
As for `COc1ccccc1/C=N/Nc1nncc2ccccc12`, the figure is 2.9%; as for `O=C(Nc1ccccc1OC(F)F)c1ccc(F)cc1`, 109% (active); as for `Cn1cnc2ccc([N+](=O)[O-])cc2c1=O`, -6%.
As for `CN(C)c1cccc(C(=O)NCC2CCCO2)c1` (stereo not given), the figure is 9.2%; as for `Cc1ccccc1NC(=O)C1c2cccc[n+]2CC(=O)N1Cc1ccc2c(c1)OCO2` (stereo not given), -17.8%.
As to `O=C(Nc1nc2ccc(S(=O)(=O)N3CCCC3)cc2s1)C1CCCCC1`, the inhibition is 7.3%.
The value for `COc1ccc(NC(=S)NNC(=O)c2nnn(-c3ccccc3)c2C)cc1` was -2%.
As for `CN(CCO)c1cc(N2CCC3(CC2)OCCO3)c2nonc2c1[N+](=O)[O-]`, the figure is 6%; as for `O=C(NCC(=O)N(Cc1cccs1)C(C(=O)NC1CCCCC1)c1ccco1)c1ccco1` (stereo not given), 11%.
The value for `CC(=O)Nc1nc(NC(=O)/C=C/c2ccccc2)n(-c2ccccc2)n1` was -31.3%.
With `O=c1cc(-c2ccccc2)c2ccccc2[nH]1`, the inhibition is 9.9%.
The value for `C/C(=N\NC(=O)c1ccc([N+](=O)[O-])cc1)c1cccc([N+](=O)[O-])c1` was 3.4%; that for `O=C(COC(=O)c1ccc(Br)cc1)NCc1ccc(F)cc1` was -1.2%; that for `Cc1nc2ccccc2n1CC(=O)OCC(=O)NCc1ccccc1` was -3%.
As for `COc1ccc(CCNC(=O)C2CC(=O)N(CCc3ccccc3)C2)cc1OC` (stereo not given), the figure is 0%; as for `O=C1NC(=S)S/C1=C/c1ccc(N2CCOCC2)o1`, -25.3%; as for `CN=C(c1ccco1)n1c(=S)nc(-c2ccco2)n(C)c1=S`, 51.4% (active).
On to `CCn1c(CCc2ccccc2)n[nH]c1=S`, for which the inhibition was -3%.
Consider `NC(=O)c1nn(CC(=O)Nc2ccc3c(c2)OCO3)cc1[N+](=O)[O-]`, for which the inhibition is 0%.
The value for `Clc1ccccc1-c1nnc2sc(-c3ccc4c(c3)OCO4)nn12` was 50.8% (active); that for `Cc1ccc(SCc2ccc(C(=O)NCc3ccncc3)cc2)cc1` was 0.9%; that for `Cc1cccc(CSc2nc3c(c(-c4cccs4)c2C#N)CN(C)CC3)c1` was 69.6% (active).
The value for `O=C(c1nn2c(C(F)(F)F)cc(-c3cccs3)nc2c1Cl)N1CCCc2ccccc21` was -11.4%; that for `CCOC(=O)C1=C(C)Nc2ccccc2N=C1NC(=O)Cc1ccc(OC)cc1` was 1.1%; that for `O=C(CSc1nc2ccc(S(=O)(=O)N3CCOCC3)cc2[nH]1)N1CCOCC1` was 66% (active).
As for `Clc1ccc(N/N=C/c2ccncc2)cc1Cl`, the figure is 5.3%; as for `Cc1cc(C)nc(-n2nc(C)cc2NC(=O)c2cccc(S(=O)(=O)N3CCCCC3)c2)n1`, 15.9%.
As for `COc1cc(C2CC(=O)N3CN(Cc4ccccc4)CSC3=C2C#N)ccc1OCc1ccccc1` (stereo not given), the inhibition was 45.4%.
As for `C/C(=N/NC(=O)c1cc(O)c(O)c(O)c1)c1ccc([N+](=O)[O-])cc1`, the figure is 64.5% (active); as for `O=C(CSc1n[nH]c(=O)[nH]c1=O)Nc1ccc(C(=O)O)cc1`, -8.4%.
Take `COc1ccc(NC(=S)NN2CCN(C)CC2)cc1OC`: the inhibition was 22.9%.
For the molecule `O=C(/C(=N/N=C/c1ccc(O)c(O)c1)c1ccccc1)c1ccccc1`, the inhibition is 30.7%.
The value for `CN(CC(=O)NC(=O)NCc1ccccc1)Cc1ccc(Cl)c(Cl)c1` was 14%; that for `COc1cc(/C=C2\CC/C(=C\c3cc(OC)c(OC)c(OC)c3)C2=O)cc(OC)c1OC` was 4.2%; that for `Cc1ccc(C(=O)NC(=S)Nn2cnnc2)cc1` was 12.4%.
On to `O=c1cc2[nH]c3ccccc3c(=O)n2nc1-c1ccccc1`, for which the inhibition was 63.9% (active).
The value for `CCOC(=O)c1sc(NC(=O)CSc2n[nH]c(-c3ccc(Cl)cc3Cl)n2)c(C#N)c1C` was 25.2%; that for `O=C(NC1CC1)C1CCN(c2ncnc3c2sc2cccc(F)c23)CC1` was 7.9%; that for `CCOC(=O)c1sc(NC(=O)CSc2nc(C)cc(C(F)(F)F)n2)c(C#N)c1C` was 26.6%.
The value for `CCN(CC)S(=O)(=O)c1ccc(OC)c(NC(=O)c2cc3c(=O)n4ccccc4nc3s2)c1` was 10%; that for `C/C=C(\C)C(=O)NCCN1C2=NC[C@H](C(C)C)N2C[C@H]1Cc1ccc(O)cc1` was 1.5%; that for `Fc1ccc(C2=Nn3c(Cc4ccccc4)nnc3SC2)cc1` was 11.2%.
The value for `Cc1cc(NC(=O)NC2(C(F)(F)F)Oc3ccc(Cl)cc3O2)no1` (stereo not given) was 52% (active).
Turning to `CCNc1nc(OC)nc(SCC(=O)Nc2ccccc2)n1`, the inhibition is 7.3%.
With `COc1cc(/C=C2\SC(c3ccc(C)cc3)=NC2=O)cc(OC)c1O`, the inhibition was 26.7%.
Regarding `O=C(CCNc1ccc(Cc2ccncc2)cc1)c1cccc([N+](=O)[O-])c1`, the inhibition was 43.5%.

As a reminder, the inhibition is the drop in the measured response relative to a control, in per cent.
